Experimental data as given in PubChem BioAssay (NCI).
About 79,000 compounds went through this panel and 15% of them were active in at least one assay; those are over-represented in the sample as a whole. Activity calls are given as the source filed them. No stated cut-off is given here; in the data, active means growth inhibition above about 70%; inactive means the rest.

Columns and labels:
[1] = NCI Yeast Anticancer Drug Screen. Data for the rad52 strain (AID 147);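 further: 0% = growth of vehicle-treated control cultures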; settings: S. cerevisiae rad52 mutant growth inhibition, hits give high values
How it was run: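 Yeast strain carrying a DNA damage repair alteration was exposed to test compounds. Growth inhibition was measured relative to vehicle-treated controls.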

[2] = NCI Yeast Anticancer Drug Screen. Data for the wt1 strain (AID 149);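 further: 0% = growth of vehicle-treated wt1 cultures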; settings: S. cerevisiae wt1 strain (SPY 50644) growth inhibition, hits give high values
How it was run: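 Vehicle-normalised growth inhibition; strain wt1; compound exposure.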

[3] = NCI Yeast Anticancer Drug Screen. Data for the rad50EPP+ strain (AID 151);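 further: 0% = growth of vehicle-treated control cultures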; settings: S. cerevisiae rad50 mutant strain, hits give high values
How it was run: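 Yeast strain carrying rad50 alteration (rad50EPP+) exposed to compounds; growth inhibition measured relative to vehicle-treated controls.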

[4] = NCI Yeast Anticancer Drug Screen. Data for the rad50 strain (AID 155);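 further: 0% = growth of vehicle-only cultures of the same strain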; settings: S. cerevisiae rad50 strain growth inhibition, hits give high values
How it was run: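 A DNA repair-deficient yeast mutant serves as the test organism; compound-induced growth inhibition is calculated against vehicle-treated cells.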

[5] = NCI Yeast Anticancer Drug Screen. Data for the mec2-1 strain (AID 157); settings: S. cerevisiae mec2-1 strain, hits give high values
How it was run: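 mec2-1 yeast strain, carrying an alteration in DNA damage repair or cell cycle control, was exposed to compounds; growth inhibition was measured relative to vehicle-treated controls.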

[6] = NCI Yeast Anticancer Drug Screen. Data for the rad14 strain (AID 159);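 further: 0% = growth of vehicle-treated control cultures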; settings: S. cerevisiae rad14 strain growth inhibition, hits give high values
How it was run: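 Vehicle-treated cultures served as the baseline for growth inhibition of a DNA repair-mutant yeast strain exposed to each compound.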

[7] = NCI Yeast Anticancer Drug Screen. Data for the sgs1 mgt1 strain (AID 161);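 further: 0% = growth of cultures given vehicle only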; settings: S. cerevisiae sgs1 mgt1 strain, hits give high values
How it was run: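 Growth of a repair-deficient yeast mutant was monitored after compound treatment and expressed as inhibition relative to vehicle-treated cultures.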

[8] = NCI Yeast Anticancer Drug Screen. Data for the CLN2oe strain (AID 163);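 further: 0% = growth of vehicle-only control cultures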; settings: S. cerevisiae CLN2oe strain, hits give high values
How it was run: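 Yeast cells carrying a defined cell-cycle control alteration were exposed to test compounds. Growth inhibition was scored against vehicle-treated control cultures.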

[9] = NCI Yeast Anticancer Drug Screen. Data for the bub3 strain (AID 167); settings: S. cerevisiae bub3 mutant strain, hits give high values
How it was run: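 Inhibition values come from growth of compound-treated mutant yeast normalised to vehicle-treated controls.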

[10] = NCI Yeast Anticancer Drug Screen. Data for the wt2 strain (AID 169);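 further: 0% = growth of vehicle-treated yeast cultures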; settings: S. cerevisiae wt2 strain growth inhibition, hits give high values
How it was run: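 Yeast cells were exposed to test compounds, and growth inhibition was measured relative to vehicle-treated controls.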

[11] = NCI Yeast Anticancer Drug Screen. Data for the mlh1 strain (AID 171);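 further: 0% = growth of vehicle-treated control cultures of the same strain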; settings: S. cerevisiae mlh1 strain growth inhibition, hits give high values
How it was run: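 Yeast carrying a defined genetic alteration in DNA damage repair or cell cycle control were exposed to test compounds. Growth inhibition was measured relative to vehicle-treated controls.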

[12] = NCI Yeast Anticancer Drug Screen. Data for the rad18 strain (AID 177); settings: S. cerevisiae rad18 mutant growth inhibition, hits give high values
How it was run: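 Yeast carrying a defined DNA damage repair alteration were exposed to compounds. Growth inhibition was expressed relative to vehicle-treated controls.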

[13] = at 5.0 µM (retest, dose inferred, filed as 0.5)
[14] = at 50.0 µM (retest, dose inferred, filed as 5.0)

Measured: growth inhibition

COc1ccc(/C=C2\SC(=S)N(C=C3C(=O)NC(=S)NC3=O)C2=O)cc1OC
inactive: [1]; at 1.2 µM 12% | [1]; at 3.7 µM 15% | [1]; at 11.0 µM 47% | [2]; at 1.2 µM 4% | [2]; at 3.7 µM 6% | [2]; at 11.0 µM 25% | [3]; at 1.2 µM 0% | [3]; at 3.7 µM 7% | [3]; at 11.0 µM 37% | [3]; at 33.0 µM 56% | [3]; at 100.0 µM 59% | [4]; at 1.2 µM 3% | [4]; at 3.7 µM 3% | [4]; [13] -2% | [4]; at 11.0 µM 37% | [4]; [14] 65% | [4]; at 50.0 µM 49.8% | [5]; at 1.2 µM 10% | [5]; at 3.7 µM 14% | [5]; [13] -16% | [5]; at 11.0 µM 58% | [6]; at 1.2 µM 6% | [6]; at 3.7 µM 15% | [6]; at 11.0 µM 52% | [7]; [13] -6% | [8]; at 1.2 µM -11% | [8]; at 3.7 µM -1% | [8]; at 11.0 µM 39% | [9]; at 1.2 µM 6% | [9]; at 3.7 µM 8% | [9]; [13] 3% | [9]; at 11.0 µM 33% | [9]; at 33.0 µM 60% | [9]; [14] -1% | [9]; at 50.0 µM 44.3% | [9]; at 100.0 µM 59% | [10]; at 1.2 µM 1% | [10]; at 3.7 µM 7% | [10]; at 11.0 µM 52% | [11]; at 1.2 µM 0% | [11]; at 3.7 µM 10% | [11]; at 11.0 µM 51% | [12]; at 1.2 µM 16% | [12]; at 3.7 µM 34% | [12]; at 11.0 µM 60%
active: [1]; at 33.0 µM 83% | [1]; at 100.0 µM 89% | [2]; at 33.0 µM 79% | [2]; at 100.0 µM 94% | [4]; at 33.0 µM 80% | [4]; at 100.0 µM 88% | [5]; at 33.0 µM 91% | [5]; [14] 75% | [5]; at 50.0 µM 77.8% | [5]; at 100.0 µM 93% | [6]; at 33.0 µM 85% | [6]; at 100.0 µM 92% | [7]; [14] 76% | [7]; at 50.0 µM 85.8% | [8]; at 33.0 µM 85% | [8]; at 100.0 µM 90% | [10]; at 33.0 µM 92% | [10]; at 100.0 µM 95% | [11]; at 33.0 µM 89% | [11]; at 100.0 µM 89% | [12]; at 33.0 µM 82% | [12]; at 100.0 µM 89%
